# Compound activity (PubChem BioAssay)
# FUS suppressor – rescues growth of FUS-expressing yeast; 0.24% of 390,000 active; Potency, µM (doses to about 76.6 µM), hits mostly activators; S. cerevisiae FUS-expressing, growth rescue, OD600, 24 h; note: nearly all actives have a fitted effect of over 55% in size
#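 Absorbance at 600 nm, taken 24hr after compound addition, measured rescue of FUS-yeast growth at 30C. Induction used 2% galactose with seeding at OD 0.005. Controls: CP55940 from 92uM final, DMSO only.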
# ELG1 DNA repair – blocks ELG1-dependent DNA repair in HEK293T cells. HEK293T ELG1-luciferase reporter, luminescence, 16 h; DNA damage induced by 5-fluorouridine. Potency, µM (highest dose often 46.1 µM), most hits filed as inhibitors. 2.3% of 330,000 active. AID 504467; note: nearly all actives have a fitted effect of over 55% in size
#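 Quantitative HTS, concentration-response format. 2,000 cells/well co-treated with 5-fluorouridine and compound, 16 hr in 5% CO2 at 37 °C; ONE-Glo luminescence read after 30 min.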
# TRPV1 agonist – activates the human vanilloid receptor TRPV1; Q8NER1; TRPV1-expressing cells, Fluo-8 calcium influx, agonist mode; activation, % at 8.33 µM; 0.19% of 320,000 active; AID 540275; in the data active = activation above about 80%; inconclusive = between about 30% and that limit
#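 Cells expressing TRPV1 were dye-loaded with Fluo-8 and read kinetically: 10 s baseline, 3 min after compound (agonist portion), then 2 min after EC20 capsaicin (allosteric enhancer portion). Calcium-bound dye fluorescence at 480/520 nm.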
# TRPV1 potentiator – human TRPV1 potentiation; TRPV1-expressing cells, Fluo-8 calcium influx, capsaicin EC20 potentiation; Q8NER1; 0.02% of 320,000 active; potentiation, % at 8.33 µM; in the data active = potentiation above about 80%; inconclusive = between about 30% and that limit
#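 Cells expressing TRPV1 were dye-loaded with Fluo-8 and read kinetically: 10 s baseline, 3 min after compound (agonist portion), then 2 min after EC20 capsaicin (allosteric enhancer portion). Calcium-bound dye fluorescence at 480/520 nm.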
# Giardia killer – Giardia lamblia killing | Giardia lamblia trophozoite viability | activity change, % at 7.66 µM, hits read low | 0.15% of 340,000 active | AID 540267; in the data active = activity change below about -80%; inconclusive = between about -30% and that limit;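 note: parasites exposed to compound for two days anaerobically before the ATP read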
#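 Anaerobic 48 hrs incubation at 37 deg C of 100 trophozoites/well with test compounds; ATPLite 1-Step luminescence, 15-30 min RT, reports cellular ATP as viability.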
# Numbers stand for hits; . = inactive; ? = inconclusive; / = no result given. Most compounds without a hit are left out; they make up all but 2.3% or so of the library. Unless noted, calls come from the whole dose curve; as a rule, active = well fitted curve in the direction sought with a large enough effect; inconclusive = small, poorly fitted or top-dose-only effect, or another doubt; inactive = no such curve, though single readings can be large; an effect the other way counts as inactive or inconclusive.
SMILES,FUS suppressor,ELG1 DNA repair,TRPV1 agonist,TRPV1 potentiator,Giardia killer
O=C(NC1CCCCC1)c1ccc2c(c1)N(Cc1ccccc1Cl)C(=O)c1ccccc1S2,.,/,/,/,/
CCC(C(=O)Nc1ccc(C(C)C)cc1)n1nc(C)n2c(cc3cc(C)ccc32)c1=O (stereo not drawn),.,/,/,/,/
COc1ccccc1CCNC(=O)C(=O)NCC(c1ccco1)S(=O)(=O)c1ccc(F)cc1 (stereo not drawn),.,/,/,/,/
Cc1ccc(NC(=O)c2cc(C(=O)c3cc(Cl)ccc3O)cn(-c3ccc(C)cc3)c2=O)cc1,/,26µM,.,.,.
COc1ccc(C(=O)C[n+]2cc(-c3ccc(OC)cc3)n3c2CCCC3)cc1,.,7.3µM,.,.,.
COc1cccc(C2C(C(=O)Nc3ccccc3)=C(C)Nc3nc(-c4ccccc4)nn32)c1 (stereo not drawn),.,/,/,/,/
CC(C)(C)OC(=O)NCCCCCNC(=O)c1[nH]cnc1C(=O)Nc1ccccc1,?,?,.,.,.
COc1ccc(CCC(=O)Nc2nc(-c3ccncc3)cs2)cc1,/,.,.,.,/
CC(C)NC(=O)COC(=O)c1cncc(Br)c1,.,.,.,.,.
Cc1ccc(S(=O)(=O)N[C@@H](Cc2ccccc2)C(=O)CCl)cc1,.,16.4µM,.,.,.
COCCn1c(SCC(=O)Nc2sccc2C(N)=O)nc2cc(Cl)ccc2c1=O,.,23µM,.,.,.
CCc1ccc(C(=O)NNc2ccc(C)c(Cl)c2)cc1,.,18µM,.,.,.
Cc1ccc(NC(=O)C2=COCCO2)cc1S(=O)(=O)N1CCOCC1,/,.,.,.,.
CC(=O)c1cccc(OC(=O)c2cc(S(=O)(=O)N3CCOCC3)ccc2N2CCCC2)c1,.,9.2µM,.,.,.
CCNc1nc(NCC)nc(-n2cc(C(=O)c3cc(Cl)ccc3O)cn2)n1,/,/,/,/,.
O=C(CC1CCCC1)Nc1ccc(Cl)c(S(=O)(=O)N2CCOCC2)c1,.,21µM,/,/,.
COc1cccc(CNC(=S)Nc2cc(C)ccc2C)c1,.,.,?,.,.
Cc1ccccc1-n1nc(CSc2nc3ccccc3[nH]2)c(-c2ccccc2)c1N,/,?,.,.,.
O=C(/C=C/Nc1ccc(F)cc1Br)c1ccccc1,/,?,.,.,-89
C/C(=N/Nc1cc(-c2ccccc2)nc(-c2ccccc2)n1)c1ccc(O)cc1,/,.,.,.,.
CCOC(=O)c1c(N)c2cc([N+](=O)[O-])ccc2n1C,.,.,.,.,.
Cc1nc(-c2ccc(S(=O)(=O)Nc3cc(Cl)ccc3C)cc2)co1,.,/,/,/,/
O=C1SCCN1N=Cc1ccc([N+](=O)[O-])o1,.,/,/,/,-84.8
CCCCc1ccc(Nc2ncnc3c2cnn3-c2ccc(C)cc2)cc1,.,/,/,/,/
O=C(CNc1cccc([N+](=O)[O-])c1)N/N=C/c1ccc([N+](=O)[O-])o1,.,?,.,.,-107
SMILES,FUS suppressor,ELG1 DNA repair,TRPV1 agonist,TRPV1 potentiator,Giardia killer
O=C1CCCc2cc3c(cc21)CC1(C3)Cc2cc3c(cc2C1)C(=O)CCC3,.,13µM,.,.,.
CC(C)(C)S(=O)(=O)c1cnc2c(S(=O)(=O)c3ccccc3)cnn2c1N,.,.,.,.,.
COc1ccc2oc(=O)c(-c3csc(Nc4cccc(O)c4)n3)cc2c1,?,26µM,.,.,.
CCCCN(C)C(=O)c1ccc2c(=O)n3nc(Nc4cc(C)ccc4C)sc3nc2c1,.,/,/,/,/
CC1CCCCN1CCNC(=O)C1CCCN(c2ncnc3c2nc2n3CCCCC2)C1 (stereo not drawn),.,.,.,.,.
CC1CCc2c(sc(NC(=O)Cn3nnc(-c4ccc(C(F)(F)F)cc4)n3)c2C#N)C1 (stereo not drawn),.,/,/,/,/
O=C(N/N=C/c1cccnc1)c1ccccc1OCc1ccc(Br)cc1,.,12µM,?,.,.
Fc1ccc(/C=C2\CCCC3=C2Nc2ncnn2C3c2ccc(F)cc2)cc1 (stereo not drawn),.,4.6µM,.,.,.
NC(=S)N=Nc1c(O)n(CCCl)c2ccc(Br)cc12,.,14.6µM,.,.,.
Cc1ccc(CNC(=O)c2sc3nc(-c4ccc(F)cc4)ccc3c2N)cc1,25µM,/,/,/,/
CC(=O)Nc1nc(C)c(-c2csc(Nc3cccc([N+](=O)[O-])c3)n2)s1,/,2.9µM,.,.,.
Cc1ccc(NC(=S)NNC(=O)C2CC2c2ccc(C)cc2)cc1 (stereo not drawn),28µM,.,.,.,.
O=C(CCCCCCN1C(=O)c2ccccc2C1=O)Nc1nccs1,.,16µM,.,.,.
Cc1ccc(S(=O)(=O)N2CCN(c3nc(-c4cscn4)nc4ccccc34)CC2)cc1,/,/,/,/,.
Cc1noc(C)c1S(=O)(=O)NC(=O)C1(C)CCN1C(=O)Cc1ccc(Cl)cc1Cl (stereo not drawn),.,/,/,/,/
Cc1cc(Cl)ccc1NC(=O)CCC(=O)N/N=C/c1cc([N+](=O)[O-])ccc1O,.,7.3µM,.,.,.
CC(=O)Nc1ccc(S(=O)(=O)N2CCC(n3c(C)nc4cccnc43)CC2)cc1,.,/,/,/,/
CCOC(=O)c1ccc(NC(=O)c2nc[nH]c2C(=O)N[C@@H](Cc2ccccc2)C(=O)OC(C)(C)C)cc1,?,23µM,.,.,.
Nc1c(-c2ccccc2)c(CSc2nc3ccccc3[nH]2)nn1-c1cccc(Cl)c1,.,2.9µM,.,.,.
O=C(CSc1nnc(-c2ccccc2Br)n1-c1ccccc1)c1ccc(F)cc1,.,/,/,/,/
O=C(Nc1ncc([N+](=O)[O-])s1)c1ccc2c(c1)OCO2,.,?,.,.,-95
CSc1nn(Cc2ccc(Br)cc2)c(N(C(C)=O)C(C)=O)c1S(=O)(=O)c1ccccc1,.,/,/,/,/
COc1ccccc1NC(=O)c1ccc(S(=O)(=O)N(C)c2ccccc2)cc1,.,.,.,.,.
O=C(N/C(C(=O)N1CCOCC1)=C(\Sc1ncccn1)c1ccccc1)c1ccccc1,/,23µM,.,.,.
CN(C)CCCN1C(=O)c2cccc3c([N+](=O)[O-])ccc(c23)C1=O,/,13µM,.,.,.
CC1CCN(Cc2c(C(=O)N/N=C/c3cc(Cl)ccc3O)nnn2-c2nonc2N)CC1,.,2.1µM,.,.,.
CC(=O)N1CCc2cc(S(=O)(=O)NCCC(=O)N3CCc4ccccc4C3)ccc21,.,23µM,.,.,.
Cc1ccc(NC(=O)Cn2ccn(Cc3ccc(Cl)cc3)c(=O)c2=O)cc1C,.,/,/,/,/
